Measured values reported in the supplement of paper PMC6555819.

Legend:
Assay in all cases: PBM binding z-score (relative to random genomic background probes); higher = stronger binding; sequences stand for … in GC…GCGATTGACAGCGTAGAATGAAGG
[1] = test system: FXR:RXRa (NR concentration 270 nM, RXRa partner concentration 90 nM)
Summary of the method: (§1)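 Each nuclear receptor dimer, without ligand, was incubated for 1 h on custom Agilent 4×180K protein-binding microarrays. Binding was detected with antibodies against each partner (one per run), and scanned fluorescence was regression-normalized. The binding z-scores are referenced to random human genomic background probes.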

[2] = test system: LXRa:RXRa (NR concentration 270 nM, RXRa partner concentration 90 nM)
Summary of the method: as §1

[3] = test system: LXRa homodimer (NR concentration 270 nM)
Summary of the method: as §1

[4] = test system: LXRb:RXRa (NR concentration 270 nM, RXRa partner concentration 90 nM)
Summary of the method: as §1

[5] = test system: LXRb homodimer (NR concentration 270 nM)
Summary of the method: as §1

[6] = test system: PPARa:RXRa (NR concentration 270 nM, RXRa partner concentration 90 nM)
Summary of the method: as §1

[7] = test system: PPARg:RXRa (NR concentration 180 nM, RXRa partner concentration 90 nM)
Summary of the method: as §1

[8] = test system: PPARg:RXRa 270nM:90nM, anti-RXR (NR concentration 270 nM, RXRa partner concentration 90 nM)
Summary of the method: as §1

[9] = test system: PPARg:RXRa 30nM:10nM, anti-RXR (NR concentration 30 nM, RXRa partner concentration 10 nM)
Summary of the method: as §1

[10] = test system: PPARg:RXRa 90nM:30nM, anti-RXR (NR concentration 90 nM, RXRa partner concentration 30 nM)
Summary of the method: as §1

[11] = test system: PPARg:RXRa DBDmut IVT, anti-RXR (DBD mutation: RXRa K156A/R161A, NR concentration 270 nM, RXRa partner concentration 90 nM)
Summary of the method: as §1

[12] = test system: PPARg:RXRa IVT, anti-PPARg (NR concentration 270 nM, RXRa partner concentration 90 nM)
Summary of the method: as §1

[13] = test system: PPARg DBDmut:RXRa IVT, anti-PPARg (DBD mutation: PPARg1 K132A/R137A, NR concentration 270 nM, RXRa partner concentration 90 nM)
Summary of the method: as §1

[14] = test system: PPARg DBDmut IVT, anti-PPARg (DBD mutation: PPARg1 K132A/R137A, NR concentration 270 nM)
Summary of the method: as §1

[15] = test system: PPARg homodimer (NR concentration 180 nM)
Summary of the method: as §1

[16] = test system: PXR:RXRa (NR concentration 270 nM, RXRa partner concentration 90 nM)
Summary of the method: as §1

[17] = test system: PXR homodimer (NR concentration 270 nM)
Summary of the method: as §1

[18] = test system: RARa:RXR (NR concentration 270 nM, RXRa partner concentration 90 nM)
Summary of the method: as §1

[19] = test system: RARa homodimer (NR concentration 270 nM)
Summary of the method: as §1

[20] = test system: RARb:RXRa (NR concentration 270 nM, RXRa partner concentration 90 nM)
Summary of the method: as §1

Sequence	PBM binding z-score [1]	PBM binding z-score [2]	PBM binding z-score [3]	PBM binding z-score [4]	PBM binding z-score [5]	PBM binding z-score [6]	PBM binding z-score [7]	PBM binding z-score [8]	PBM binding z-score [9]	PBM binding z-score [10]	PBM binding z-score [11]	PBM binding z-score [12]	PBM binding z-score [13]	PBM binding z-score [14]	PBM binding z-score [15]	PBM binding z-score [16]	PBM binding z-score [17]	PBM binding z-score [18]	PBM binding z-score [19]	PBM binding z-score [20]
TCTGCTAGGTCAATTGGTCAGCTAACGAGCTGCC	2.99	2.31	-0.37	1.44	0.648	3.04	1.76	2.76	1.64	2.31	3.71	3.87	1.29	0.854	2.37	0.895	-0.774	1.87	-0.436	3.79
GCTATAAGTTGAAAGGGCAACCGAATGATTCTCG	1.08	1.24	0.185	1.23	-0.471	3.05	2.26	3.37	1.46	3.15	0.434	0.831	0.223	0.266	1.11	1.41	0.107	2.56	0.129	2.46
TCTTGTAGATCAAAGGTGAAGAAAGCCGAAGCCT	0.848	1.05	-0.533	0.994	-0.372	4.04	7.41	7.96	7.36	9.05	2.96	3.53	-0.0532	0.112	0.161	0.885	-0.554	1.86	-0.538	1.49
TGAATGAGGTTAATGATCAGGGAACGTGGCGTCG	1.4	1.33	-0.115	0.692	0.285	2.39	1.58	1.84	0.601	1.17	2.04	1.98	1.1	0.18	0.483	0.561	0.0582	0.918	0.17	1.52
CCGACTGGGGCAAGGTTACAATAACGCACAGCCA	0.137	0.576	-0.19	0.492	-1.15	1.94	3	2.86	1.2	2.36	3.2	3.29	-0.578	-1.14	0.441	0.333	-0.113	0.945	0.189	1.38
CAAACTAGGTCAAGGTCAAAGCCGGTTTGTGCCA	6.25	5.33	3.23	4.36	1.05	6.15	9.26	8.02	6.18	7.95	8.75	8.89	2.59	0.00542	2.93	4.89	1.4	4.84	0.855	5.2
GCAACTGGGGCAAAGCAGGTTACCATAAGGTTGG	0.393	0.00585	-0.385	0.511	-0.769	2.06	2.61	2.77	0.156	1.77	5.89	5.52	0.219	-0.357	-0.0265	0.339	-0.607	0.838	-0.392	0.995
GCTAGCAGGCCATTTGGGTCACTCACTGACGGGC	0.237	-0.137	-0.55	-0.212	-0.64	1.16	0.358	0.596	-0.357	0.202	2.26	2.51	-1.21	-1.1	0.122	0.354	-0.0107	0.762	-0.483	1.45
AGAATAAGGTTATTAAGATCAGGGAATTGCGGTC	1.43	1.6	0.352	1.32	-0.02	2.42	1.12	1.67	0.45	1.38	2.24	1.81	1.52	0.812	1.04	1.13	0.666	1.49	1.34	1.72
CGTCCAAGGTCAGCAGGTCGGTGAAAGCGACGTG	5.28	3.29	-0.232	2.07	-0.502	4.33	2.97	3.45	0.508	2.15	2.81	2.89	-0.853	-0.476	2.43	2.61	-0.066	3.58	0.0156	5.19
AATACAGGGTCACTAGGCCAGAGCAGGTACGAAT	5.98	5.08	0.784	3.77	0.86	5.66	7.53	6.45	3.36	5.53	4.31	5.63	2.36	1.22	2.4	3.16	-0.000752	4.15	0.899	4.16
CAAACTAGGTCAAGGGCAAAGTCGGTTTGTGCCA	3.97	3.12	0.592	2.17	0.2	5.38	9.21	8.06	6.95	8.38	8.17	8.56	2.21	2.46	3.97	2.25	0.415	2.77	0.377	4.27
TTACCAAGGTGACGGTCGTTGATCCCTCTGTAGA	1.07	0.963	-0.313	0.464	-0.534	1.5	0.654	1.29	0.738	0.929	2.39	3.64	0.228	-0.126	0.25	0.252	-0.877	0.759	-0.412	1.82
AGTCAAAGTTCAGGACGAGGAAACGTAAAGCACG	3.83	3.6	0.784	1.92	0.307	3.21	5.02	5.02	2.33	4.27	-0.351	1.46	0.63	0.55	1.71	2.42	0.845	2.26	-0.0138	4.25
